Screening data deposited in PubChem by National Center for Advancing Translational Sciences (NCATS).
Giardia killer = kills Giardia lamblia | activity change, % at 7.66 µM, hits read low | Giardia lamblia trophozoite viability | hit rate 0.15% among 340,000 | AID 540267; in the data active means activity change below about -80%; inconclusive means between about -30% and that limit;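 further: parasites exposed to compound for two days anaerobically before the ATP read; on the % scale 0 is the no-effect control and ±100 the full control effect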
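Giardia lamblia trophozoites (100 cells/well) were incubated with compounds for 48 h at 37 deg C under anaerobic conditions. Viability was read as ATP content by one-step luminescence after 15-30 min at room temperature.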
DRD3 agonist = agonists of human D3 dopamine receptor | AID 652048 | P35462 | hit rate 0.58% among 410,000 | D3R DiscoveRx beta-arrestin cells, luminescence, 90 min | max activation, %; in the data active means max activation above about 30%; further: 0% is about no effect
Target sequence (P35462 whole entry, looked up): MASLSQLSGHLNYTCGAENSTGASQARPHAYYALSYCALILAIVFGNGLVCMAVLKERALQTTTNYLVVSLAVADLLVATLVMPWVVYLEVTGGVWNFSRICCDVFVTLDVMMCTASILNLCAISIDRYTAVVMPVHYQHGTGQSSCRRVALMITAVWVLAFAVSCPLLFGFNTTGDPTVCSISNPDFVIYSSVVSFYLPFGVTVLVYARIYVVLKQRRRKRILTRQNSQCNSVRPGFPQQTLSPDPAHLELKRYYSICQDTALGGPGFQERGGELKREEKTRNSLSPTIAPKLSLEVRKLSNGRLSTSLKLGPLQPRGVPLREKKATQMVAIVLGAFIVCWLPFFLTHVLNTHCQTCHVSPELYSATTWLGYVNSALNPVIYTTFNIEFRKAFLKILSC
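Agonist-mode cell screen: cells plated at 1500/well and incubated overnight at 37 °C, then exposed to library compounds for 90 min at 37 °C. Detection reagent was added for 30–60 min at room temperature, and luminescence was read.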
D3 antag = D3 dopamine receptor (human) antagonism | hit rate 2.5% among 360,000 | D3R cells, DiscoveRx beta-arrestin luminescence, antagonist mode; stronger effect = lower value | max response, negative = inhibition, % | AID 652054; in the data active means max response below about -50%; inconclusive means no clear call, values can overlap the other calls; further: on the % scale 0 is the no-effect control and ±100 the full control effect
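Cells expressing the human receptor were seeded at 1500 cells/well, incubated overnight at 37 degrees C in 5% CO2, then exposed to library compounds with dopamine controls for 90 minutes at 37 degrees C before luminescent detection.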
B2AR arrestin = beta2AR (human) beta-arrestin recruitment activity; beta-arrestin recruitment to beta2AR, cell-based reporter; hit rate 0.02% among 330,000; Potency, µM (titrated, usually from 46.1 µM), for inactives: at the highest dose activation, actives largely listed as activators; active means well fitted activation curve with a large enough effect; inconclusive means small, poorly fitted or top-dose-only effect;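 further: potency means the concentration at half of the fitted maximal effect; 0% = DMSO controls and full agonism = EC100 isoproterenol or metaproterenol; nearly all actives have a fitted effect of over 65% in size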
The depositor's hits bear a star; ? = inconclusive; · = no result given. Most compounds without a hit are left out; they make up all but 2.8% or so of the library.

SMILES	Giardia killer	DRD3 agonist	D3 antag	B2AR arrestin
C#Cc1ccc([C@H]2C=C(C(=O)OCC=C)O[C@@H](OCC)[C@@H]2CCCO)cc1	15	62*	64	0%
CN(C)c1ccc(CNc2nc(-c3ccco3)nn2S(=O)(=O)c2ccc3ccccc3c2)cc1	·	4	·	·
Cc1ccc(-n2cc(CNCCCn3cccn3)c(-c3cccc(C)c3)n2)cc1	11	-20	-73*	-1%
CCOC(=O)CSc1nc2cc(OC)c(OC)cc2cc1C#N	17	·	·	·
OC(COC(c1ccccc1)c1ccccc1)CN1CCN(c2ccccn2)CC1 (stereo not drawn)	23	56*	-9	0%
O=[N+]([O-])c1ccccc1/C=N/N1CCN(Cc2ccccc2)CC1	26	-17	-67*	-1%
COc1cccc(NC(=O)C2CCCN(S(=O)(=O)c3cn(C(C)C)cn3)C2)c1 (stereo not drawn)	·	-16	·	·
Cc1ccc2c(CN3CCC(C)CC3)cc(=O)oc2c1	7	-34	-61*	0%
CC1CCN(CCc2nc3cc(NS(=O)(=O)c4ccccc4)ccc3n2C)CC1	-2	-4	-75*	0%
Nc1ccc(N2CCCCC2)c2nonc12	4	1	?	-1%
CCC1CCCCN1S(=O)(=O)c1ccc(C(=O)Nc2nnc(-c3ccccc3Cl)o2)cc1 (stereo not drawn)	-18	8	-86*	0%
CN(C)c1ccc(N=Nc2ccc(C(=O)O)cc2)cc1	?	-4	?	-1%
COc1ccc2cc(-c3cc(C(=O)OCC(=O)NC4CCS(=O)(=O)C4)c4ccccc4n3)ccc2c1 (stereo not drawn)	-88*	1	0	-1%
C=CCc1ccccc1OCC(O)CN1CCN(c2ccc(C)cc2)CC1 (stereo not drawn)	16	-30	-59*	0%
Cc1cccc(CN2CCN(C3CN(C4CCCCC4)S(=O)(=O)C3)CC2)c1 (stereo not drawn)	·	-14	-57*	·
CC1CN(C(=O)COc2ccc3ccccc3c2Br)CC(C)O1 (stereo not drawn)	-12	-27	?	0%
CCOP(=O)(c1ccccc1)c1nc(-c2ccccc2Cl)oc1N1CCCCC1 (stereo not drawn)	0	0	-73*	1%
O=C(/C=C/c1cccc([N+](=O)[O-])c1)c1ccco1	?	-13	?	-2%
CCOC(=O)CCCCN(Cc1ccccc1F)S(=O)(=O)c1ccc(F)c(C(=O)Nc2cc(Cl)cc(Cl)c2)c1	·	-2	·	·
Nc1nc(NC(=O)c2cccc(S(=O)(=O)N3CCCCCC3)c2)nc(-c2ccccc2)n1	5	34*	-18	0%
CCC(=O)Oc1cc(C(C)(C)C)cc2cc(-c3nc(-c4ccc(OC)cc4OC)no3)c(=O)oc12	·	-17	·	·
C/C(=N/NC(=O)CN1CCN(S(=O)(=O)c2ccc(C)cc2)CC1)c1cccc(O)c1	7	6	1	0%
CC1CCN(CCOCCSc2ccc(Cl)cc2)CC1	-4	-4	-110*	-1%
COc1ccc(CCN(C)CCCC(C#N)(c2cc(OC)c(OC)c(OC)c2)C(C)C)cc1OC (stereo not drawn)	18	-84	-57*	?
CCCCN1CC(=O)N2[C@@H]3c4cc(OC)ccc4OC[C@@H]3[C@H](C(=O)OCC)[C@]2(C)C1=O	-15	49*	14	·
SMILES	Giardia killer	DRD3 agonist	D3 antag	B2AR arrestin
COc1ccc(-c2cc(C(=O)Nc3c(C)n(C)n(-c4ccccc4)c3=O)c3ccccc3n2)cc1	3	-1	58	0%
CN(CC1CCCN(CCc2cccc(C(F)(F)F)c2)C1)C(=O)c1cc2ccccc2o1 (stereo not drawn)	5	-21	-74*	0%
O=c1c2ccccc2nc2n1CCS2	-4	-19	-11	-1%
Cn1cc(CN2CCCC(C(=O)c3cc(F)ccc3F)C2)c2ccccc21 (stereo not drawn)	-3	-22	-64*	0%
CCN1CCN(P2(=O)C=C(c3ccccc3)OC(c3ccccc3)=C2)CC1	-11	-32	-81*	0%
CCc1cc2c(=O)[nH]c(N3CCCC3)nc2s1	-17	5	4	0%
COc1cc(C#Cc2c(-c3cncn3C)n(C)c3ccc(-c4ccc5cc[nH]c5c4)cc23)cc(OC)c1	-7	2	0	0%
O=C(NCC1CC1)c1ccc2nc(-c3ccoc3)c(-c3ccoc3)nc2c1	-5	·	·	·
Cc1ccccc1NC(=O)/C(=C/c1cccs1)NC(=O)c1ccco1	2	-11	-12	0%
CCOC(=O)C1CCN(C(c2cccc(F)c2)c2c(O)cc(C)n(Cc3ccco3)c2=O)CC1 (stereo not drawn)	·	-16	·	·
COc1ccc(CCNC(=O)CSc2ncc3c(n2)-c2cc(Cl)ccc2N(Cc2ccccc2)S3(=O)=O)cc1OC	·	-12	·	·
O=C(O)CSCCC(=O)Nc1ccc(F)cc1	0	41*	-18	-1%
O=Cc1cc(Cl)ccc1OCCN1CCC(Cc2ccccc2)CC1	-5	-23	?	8%
CN1C(=O)C[C@@H](C(=O)N[C@@H](Cc2cnc[nH]2)C(=O)N2CCC[C@H]2C(N)=O)NC1=O	·	5	·	·
O=C(Nc1cccnc1)c1ccc(CN2CCc3ccccc3C2)cc1	-10	-13	-74*	-1%
CCOC(=O)CN[C@@H](C(=O)N1CC[C@H]1C(=O)NCc1ccc(/C(N)=N/O)cc1)C1CCCCC1	·	4	·	·
O=[N+]([O-])c1ccc(Cl)c(/C=N/N2CCN(Cc3ccccc3Cl)CC2)c1	-2	-26	-51*	0%
COc1ccc(OC)c(S(=O)(=O)N2CCN(c3ccccn3)CC2)c1	-10	-3	-104*	-1%
COc1ccc(-c2nn(-c3ccccc3)cc2C(=O)N/N=C/c2ccc([N+](=O)[O-])o2)cc1	-86*	-4	-16	0%
COc1cc2ccccc2cc1C(=O)Nc1cccc(-c2nc3cc(C)c(C)cc3o2)c1	·	1	·	·
CCn1nc(C)c2c(-c3ccccc3)cc(=O)n(C(C)C(=O)Nc3ccc(OC)c(OC)c3)c21 (stereo not drawn)	·	-7	·	·
Cc1cccc(N2CCN(C(=O)CS(=O)(=O)c3cccc4nsnc34)CC2)c1C	·	-12	·	·
O=C(c1ccc(CSc2nc3ccncc3n2Cc2ccccc2F)cc1)N1CCCCC1	·	-4	·	·
O=C1C=CC(=O)N1CCCCCCN1C(=O)C=CC1=O	-18	-14	-72*	-1%
O=C(Oc1cccc2cccnc12)c1cccc([N+](=O)[O-])c1	-3	-21	?	10%
CN1CCN(c2nc(NCCOC34CC5CC(CC(C5)C3)C4)nc(OCC(F)(F)F)n2)CC1	-5	-13	-61*	0%
CCNC(=O)CCSc1nnc(-c2ccc(O)cc2)o1	·	-7	·	·
Cn1c(=O)c2c(nc(SCC(=O)Nc3ccc(OC(F)(F)F)cc3)n2Cc2cccc(C(F)(F)F)c2)n(C)c1=O	·	7	·	·
OC(COc1ccc(F)cc1)CN1CCN(c2ccccc2F)CC1 (stereo not drawn)	24	-9	-18	0%
Cc1cc(NS(=O)(=O)c2ccc(NC(=O)C(C(C)C)N3C(=O)c4ccccc4C3=O)cc2)nc(C)n1 (stereo not drawn)	-7	-6	-75*	0%
